These results are taken from PubChem BioAssay (Tox21).

Records with an inconclusive call do not appear. Entries that show only a call come without a potency. A number with no mark means an inactive call. The source made the active and inactive calls. Calls follow the shape of the dose curve; as a rule, active = well fitted cell-killing curve with a large enough effect in the repeat runs; inconclusive = weak or mixed curves, or effect the other way; inactive = flat fitted curve, though single readings scatter.

A short description of the assay: qHTS assay to identify small molecule antagonists of the estrogen receptor alpha (ER-alpha) signaling pathway using the BG1 cell line in the presence of 0.1 nM 17-beta-estradiol - cell viability counter screen (AID 1259241). Also: nearly all actives have a fitted effect of over 40% in size. Conditions: VM7Luc4E2 (BG1) viability, CellTiter-Fluor protease, 22 h, 0.1 nM estradiol agonist added; series mostly up to 92.4 µM; activity change, negative = cytotoxicity: at the top concentration. From the text: National Center for Advancing Translational Sciences [NCATS]
NIH Chemical Genomics Center [NCGC]
U.S. Environmental Protection Agency [EPA]
National Institutes of Environmental Health Sciences [NIEHS]
National Toxicology Program [NTP]
U.S. Food and Drug Administration [FDA]
Estrogen receptor (ER), a member of the nuclear hormone receptor plays an important role in development, metabolic homeostasis and reproduction. Two subtypes of ER, ER-alpha and ER-beta, have similar expression patterns with some uniqueness in both types. Endocrine disrupting chemicals (EDCs) and their interactions with steroid hormone receptors like ER causes disruption of normal endocrine function. Therefore, it is important to understand the effect of environmental chemicals in ER signaling pathway. For identifying ER antagonists, VM7Luc4E2 cell line was used to screen against Tox21 compound libraries.
VM7Luc4E2 cell line (provided by Denison MS, University of California) endogenously express full-length ER-alpha and is stably transfected with a plasmid containing four estrogen responsive elements (ERE) upstream of a luciferase reporter gene. The current screening for identification of ER-alpha inhibitors against Tox21 compound libraries used lower concentration (0.1 nM) of 17beta-Estradiol as a stimulator. The cytotoxicity of the Tox21 compound libraries against VM7Luc4E2 cell line was tested by measuring live-cell protease activity using CellTiter-Fluor assay in the same wells.
Tox21 Assay Protocol Summary:
VM7Luc4E2 cells were cultured in phenol red free assay medium containing 10% charcoal stripped FBS for 5 days prior to the assay. The cells were dispensed at 4,000 cells/well in 4 uL of assay medium into white wall/solid-bottom 1536-well plates (Corning Life Sciences, Corning, NY) using a Multidrop Combi (ThermoFisher Scientific, Waltham, MA) dispenser. After the assay plates were incubated at 37C and 5% CO2 for 24 hr, 23 nL of compounds dissolved in DMSO, positive controls or DMSO only was transferred to the assay plates by a Pintool station (Kalypsys, San Diego, CA). The transfer of compounds was followed by the addition of 1 uL of 0.1 nM (final concentration) agonist (17beta-Estradiol)/assay medium using a Flying Reagent Dispenser (FRD, Aurora Discovery, San Diego, CA). The plates were incubated at 37C and 5% CO2 for 22 hr. For cytotoxicity assay, 1 uL of CellTiter-Fluor reagent (Promega Corporation, Madison, WI) was added to each well using the FRD and after 30 min incubation at 37C and 5% CO2, The fluorescence intensity was measured using ViewLux plate reader (PerkinElmer, Shelton, CT).
(In general: Quantitative high-throughput screening tests each substance at several concentrations.)
Turning to `CC1(C)C(C=C(Cl)Cl)C1C(=O)OCc1cccc(Oc2ccccc2)c1` (stereo not given), the Potency result was “inactive”. Same read-out and setting: for `Nc1cc(Cl)c(N)c(Cl)c1` the value was “inactive”; for `Cc1ccc(N)c([N+](=O)[O-])c1`, “inactive”; for `CCO[Si](CCCNC(N)=O)(OCC)OCC`, “inactive”. Still for that read-out and setting: the same measure for `c1ccc2c(c1)ccc1ncccc12`: “inactive”; for `CC1(C)OC(=O)NC1=O`: “inactive”. As for `CC/C=C\C/C=C\C/C=C\CCCCCCCC(=O)O`, the “activity change, negative = cytotoxicity” value was 5.9%. Same read-out and setting: the same measure for `CCC(=O)O[C@H]1[C@H](O[C@@H]2[C@@H](C)[C@H](O[C@H]3C[C@@](C)(OC)[C@@H](O)[C@H](C)O3)[C@@H](C)C(=O)O[C@H](CC)[C@@](C)(O)[C@H](O)[C@@H](C)C(=O)[C@H](C)C[C@@]2(C)O)O[C@H](C)C[C@@H]1N(C)C`: -13.8% [at 42.5 µM].

For `O=C(O)COCCN1CCN(C(c2ccccc2)c2ccc(Cl)cc2)CC1` (stereo not given), the Potency result is “inactive”. Still for that read-out and setting: for `O=C(O)c1ccc(O)cc1` the value was “inactive”; for `C=C[Si](OCCOC)(OCCOC)OCCOC`, “inactive”. For the compound `CC(=O)[C@H]1CC[C@H]2[C@@H]3CC=C4C[C@@H](O)CC[C@]4(C)[C@H]3CC[C@]12C`, the Potency entry was “inactive”. Same read-out and setting: the same measure for `OC[C@H]1O[C@@H]2O[C@H]3[C@H](O)[C@@H](O)[C@@H](O[C@H]4[C@H](O)[C@@H](O)[C@@H](O[C@H]5[C@H](O)[C@@H](O)[C@@H](O[C@H]6[C@H](O)[C@@H](O)[C@@H](O[C@H]7[C@H](O)[C@@H](O)[C@@H](O[C@H]1[C@H](O)[C@H]2O)O[C@@H]7CO)O[C@@H]6CO)O[C@@H]5CO)O[C@@H]4CO)O[C@@H]3CO`: “inactive”. The same measure, in the same setting: the same measure for `CC(C)[C@@H]1CC[C@@H](C)CC1=O`: “inactive”; for `Nc1ccc2c(c1)C(=O)c1ccccc1C2=O`: “inactive”. Same read-out and setting: the same measure for `CC(=O)OC(C)C`: “inactive”; for `Cc1ccc(C)c(O)c1`: “inactive”. Turning to `CC(C)(Oc1ccc(Cl)cc1)C(=O)O`, the Potency result is “inactive”.

As for `Cc1ccc(/C(=C\CN2CCCC2)c2ccccn2)cc1`, the “activity change, negative = cytotoxicity” value is -15.1% [at 42.5 µM]. Take `c1ccc2cc3ccccc3cc2c1`: the Potency result is “inactive”. On the same count and under the same terms, for `Cc1ccc(S(=O)(=O)NCl)cc1` the value was “inactive”; for `C=CC(C)(O)CCC=C(C)C` (stereo not given), “inactive”. Still for that read-out and setting: the same measure for `CC(=O)O[C@]1(C(C)=O)CC[C@H]2[C@@H]3C=C(C)C4=CC(=O)CC[C@]4(C)[C@H]3CC[C@@]21C`: “inactive”; for `CN(Cc1cnc2nc(N)nc(N)c2n1)c1ccc(C(=O)N[C@@H](CCC(=O)O)C(=O)O)cc1`: “inactive”; for `Cc1ccc(C(C)(C)C)cc1`: “inactive”. Same read-out and setting: for `C/C=C/C(=O)N(CC)c1ccccc1C` the value was “inactive”; for `C[N+](C)(C)CCO`, “inactive”.

`Oc1c(Cl)ccc(Cl)c1Cl`: the Potency result is “inactive”. In the case of `[O-]/[N+](=N\O)c1ccccc1`, the Potency entry was “inactive”.

For `Cc1ccc(C(C)(C)C)c(O)c1`, the Potency result was “inactive”. Take `O=C(O)CCCCCCCCCCCC(=O)O`: the Potency result is “inactive”. On the same count and under the same terms, the same measure for `CNC[C@H](O)c1ccc(O)c(O)c1`: “inactive”; for `Cc1ccc(S(=O)(=O)O)cc1C`: “inactive”. Same read-out and setting: for `Nc1cc([N+](=O)[O-])ccc1C(=O)O` the value was “inactive”. Same read-out and setting: for `CCCCCC=O` the value was “inactive”; for `CC1(C)O[C@@H]2C[C@H]3[C@@H]4C[C@H](F)C5=CC(=O)C=C[C@]5(C)[C@@]4(F)[C@@H](O)C[C@]3(C)[C@]2(C(=O)CO)O1`, “inactive”. In the case of `FC(F)(F)C(Cl)Br` (stereo not given), the Potency entry is “inactive”. On to `ClC/C=C/CCl`, for which the Potency result was “inactive”. In the case of `COCCOCCOCCO`, the Potency result is “inactive”. Regarding `CC(C)[N+](C)(CCOC(=O)C1c2ccccc2Oc2ccccc21)C(C)C`, the Potency entry was “inactive”.
